Measured values from PubChem BioAssay AID504332 (National Center for Advancing Translational Sciences (NCATS), 2011).
In all, about 350,000 compounds went through this assay and about 31,000 (8.9%) were called active. Where a call stands in place of a potency, no number is given. Another 15% or so got no clear call; they are omitted. The sample as a whole holds a higher share of actives than the screen did. A number with no mark means an inactive call. Calls follow the shape of the dose curve; as a rule, active = well fitted inhibition curve with a large enough effect; inconclusive = small, poorly fitted or top-dose-only effect; inactive = no such curve, though single readings can be large or run the other way.

Target: Histone-lysine N-methyltransferase EHMT2 (Homo sapiens) (UniProt Q96KQ7)
Experiment: qHTS Assay for Inhibitors of Histone Lysine Methyltransferase G9a; also: nearly all actives have a fitted effect of over 75% in size
Conditions: G9a H3K9 monomethylation, AlphaScreen, 2 h; series mostly up to 59 µM
Summary of the method: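 Using a bead-based AlphaScreen, monomethylated H3K9 product from 2 h room-temperature reactions (G9a 20 nM, peptide 500 nM, SAM 20 uM) was detected with 0.5 ug/mL rabbit anti-H3K9me1 antibody.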
Potency is read from the fitted curve at half-maximal effect.

Histone-lysine N-methyltransferase EHMT2 (Homo sapiens), sequence (Q96KQ7 913-1193 limits assumed): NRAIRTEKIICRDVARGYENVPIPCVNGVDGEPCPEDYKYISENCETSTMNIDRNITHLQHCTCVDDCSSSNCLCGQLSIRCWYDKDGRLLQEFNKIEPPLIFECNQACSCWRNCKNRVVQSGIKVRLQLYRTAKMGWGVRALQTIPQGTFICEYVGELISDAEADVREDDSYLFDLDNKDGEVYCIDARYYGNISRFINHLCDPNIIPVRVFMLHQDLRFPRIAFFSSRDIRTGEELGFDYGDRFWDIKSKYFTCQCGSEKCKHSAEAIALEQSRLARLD

Row | SMILES | Potency | activity, negative = inhibition
1 | CCC(CC)c1nn2cc(-c3ccccc3)nc2s1 | inactive | –
2 | CCOC(=O)c1c(NC(=O)/C(C#N)=C/c2ccccc2)sc2c1CCC2 | inactive | –
3 | CC1CCN(C(=S)c2ccc(-c3ccc(Cl)cc3Cl)o2)CC1 | 8.91 µM (active) | –
4 | CCCN1CN=C(NS(=O)(=O)c2ccc(NC(C)=O)cc2)NC1 | inactive | –
5 | COc1ccccc1N1N=C(c2cccs2)CC1c1ccccc1 (centres undefined) | inactive | –
6 | Cc1ccc(C)c(N2CCN(S(=O)(=O)c3ccc4c(c3)C(C(C)C)C(=O)N4)CC2)c1 (centres undefined) | inactive | –
7 | NS(=O)(=O)c1ccc(NC(=O)COC(=O)c2ccc(Cl)nc2)cc1 | inactive | –
8 | COc1ccc(NC(=O)CN(C)C(=O)/C=C/c2cn(Cc3ccccc3)nc2-c2cccnc2)cc1 | 7.94 µM (active) | –
9 | Cc1cccc(C(=O)N2CCc3cc(CNC(=O)Cc4ccc(F)cc4)ccc32)c1 | inactive | –
10 | O=C(COC(=O)c1ccccc1C(=O)N1CCN(c2ccccc2)CC1)NCc1ccccc1 | – | 2.03% [at 102 µM]
11 | CCOC(=O)C1CCN(c2nc3c(S(=O)(=O)c4ccc(CC)cc4)nnn3c3ccc(Cl)cc23)CC1 | inactive | –
12 | COc1ccccc1CNC(=O)COn1nnc2ccc(S(=O)(=O)N3CCOCC3)cc21 | inactive | –
13 | COc1ccc(N=C(C)c2sc3ccccc3c2O)cc1 | inactive | –
14 | COc1ccc(NC(=S)NCCN2CCC(C)CC2)cc1 | inactive | –
15 | Cc1ccc(Cn2ccc(NC(=O)C3C4CCC(C4)C3C(=O)O)n2)cc1 (centres undefined) | 56.2 µM (active) | –
16 | CCOc1ccc(CNC(=O)CCc2c(C)nn(-c3ccc(N4CCCCC4)nn3)c2C)cc1 | inactive | –
17 | COc1ccc(CNC(=O)[C@H](Cc2c[nH]c3ccccc23)NC(C)=O)cc1OC | inactive | –
18 | Cc1cc(-c2csc(N)n2)c(C)n1Cc1ccccc1 | 28.2 µM (active) | –
19 | Cc1n[nH]c(=O)n1-c1ccc(C(C)C)cc1 | – | 50.3% [at 102 µM]
20 | Cc1cccc(OCCSc2nc3ccccc3n2CC(=O)N2CCCCC2)c1C | 12.6 µM (active) | –
21 | Cc1cc(C(=O)OCC(=O)Nc2ccccc2Cl)c(C)o1 | – | -9.85% [at 12.7 µM]
22 | CCc1nn(CC(=O)N2CCN(c3cccc(C(F)(F)F)c3)CC2)c(=O)c2cc3occc3n12 | inactive | –

Row | SMILES | Potency | activity, negative = inhibition
23 | c1ccc(C(c2ccccc2)N2CCN(Cc3nnnn3C3CCCCC3)CC2)cc1 | inactive | –
24 | CCOc1ccc(CNC(=O)c2ccc3c(c2)nnn3C2CCCC2)cc1 | inactive | –
25 | COc1ccccc1N1CCN(c2ncnc3onc(-c4ccc(F)cc4)c23)CC1 | inactive | –
26 | Cc1ccc(C)c(Cn2c(C(=O)O)c(CNCc3cccs3)c3ccccc32)c1 | inactive | –
27 | CCOC(=O)C1=C(N)N(c2ccc(C)cc2)C2=C(C(=O)CCC2)C1c1cccs1 (centres undefined) | inactive | –
28 | Cn1cccc1C(=O)NNC(=O)COc1ccc(Br)cc1 | – | 4.95% [at 0.501 µM]
29 | FC(F)(F)c1nc2ccccc2nc1N/N=C/c1ccc(Cl)cc1 | inactive | –
30 | CCOC(=O)CNC(=O)CSc1nnc(COc2ccc(Cl)cc2)n1CC | 20 µM (active) | –
31 | CCOC(=O)[C@H]1[C@H]2COc3cc(OC)ccc3[C@@H]2N2C(=O)N(c3ccc(Br)cc3)C(=O)[C@@]12C | inactive | –
32 | S=c1[nH]nc(COc2ccccc2)n1-c1ccccc1 | 2.51 µM (active) | –
33 | CC(C)=CCCC(C)CN1CCC(n2nccc2NC(=O)c2ccccc2)CC1 (centres undefined) | – | 12.5% [at 102 µM]
34 | Cc1ccc([N+](=O)[O-])cc1S(=O)(=O)N1CCCN(C)CC1 | 56.2 µM (active) | –
35 | CC1CCCC(NC(=O)c2cc(-c3ccncc3)nc3ccccc23)C1C (centres undefined) | inactive | –
36 | Cc1ccc(C(=O)Nc2ccc(OCc3cc(=O)n4c(C)csc4n3)cc2)cc1 | inactive | –
37 | COC(=O)c1ccc(NC(=O)c2cccc3c2C(=O)N(C2CCCCC2)C3)cc1 | inactive | –
38 | Cc1ccc(CCNC(=O)c2ccc(CNS(=O)(=O)c3ccc(C)cc3)cc2)cc1 | inactive | –
39 | CC(C)S(=O)(=O)c1oc(-c2ccc(F)cc2)nc1S(=O)(=O)c1ccc(F)cc1 | inactive | –
40 | Cc1oc2ccc(O)c(CN3CCCCC3)c2c1C(=O)Nc1cccc(C(F)(F)F)c1 | inactive | –
41 | Nc1nonc1-n1nnc(C(=O)N/N=C/c2c[nH]c3ccccc23)c1-c1ccccc1 | inactive | –
42 | Cc1cc2ccccc2n1CCNC(=O)c1ccc(F)cc1 | inactive | –
43 | Cc1ccc2[nH]c(C)c(CCNC(=O)NC3CCCCC3)c2c1 | inactive | –
44 | CCOC(=O)c1ccc(NC(=O)c2c(NCc3cccc(OC)c3)sc3c2CCC3)cc1 | 7.94 µM (active) | –

Row | SMILES | Potency | activity, negative = inhibition
45 | O=C(NCc1cccnc1)C(=O)Nc1nc(-c2ccccc2)cs1 | inactive | –
46 | CCOC(=O)c1c(-c2ccccc2)oc2ccc(OCC(N)=O)cc12 | inactive | –
47 | CCN(CCCNC(=O)c1c(C)oc2ncn(CC(C)C)c(=O)c12)Cc1ccccc1 | inactive | –
48 | S=C(Nc1ccc(Br)cc1Cl)NC1CCN(Cc2ccccc2)CC1 | – | 1.73% [at 102 µM]
49 | O=C(CN1C(=O)NC2(CCCC2)C1=O)OCCOc1ccc(F)cc1 | – | -1.07% [at 0.501 µM]
50 | COc1ccc(OCCNC(=O)c2cc(C3CC3)nc3c2cnn3C(C)C)cc1 | inactive | –
51 | COc1ccc(CNc2ccc3c(c2)CCC3)cc1OC | 39.8 µM (active) | –
52 | Cc1ccc(C)c(NC(=O)COC(=O)Cn2c(C)csc2=O)c1 | inactive | –
53 | CC1CCc2c(sc3nc4n(c(=O)c23)CCS4)C1 (centres undefined) | 50.1 µM (active) | –
54 | CC(C)Oc1ccc(Cc2n[nH]c(=S)n2Cc2ccccc2)cc1Cl | 8.91 µM (active) | –
55 | COc1ccc(S(=O)(=O)Nc2ccc3cn[nH]c3c2)cc1[N+](=O)[O-] | – | -20.9% [at 12.7 µM]
56 | CC(=O)Nc1cccc(-c2csc(Nc3cccc(C)n3)n2)c1 | – | -3.54% [at 0.0925 µM]
57 | COc1ccc(CCNc2nc(-c3ccc(Cl)cc3)cc(C(F)(F)F)n2)cc1OC | inactive | –
58 | CCS(=O)(=O)c1nc(S(=O)(=O)c2ccc(C)cc2)c(NCc2ccc(Cl)cc2)s1 | inactive | –
59 | Cc1ccc(C(=O)NCCNS(=O)(=O)c2ccccc2)cc1 | inactive | –
60 | Cc1ccc(S(=O)(=O)N2[C@@H](c3ccccc3F)C(C(=O)O)=CC[C@H]2c2ccc(Cl)cc2)cc1 | – | -0.77% [at 2.33 µM]
61 | CC(=O)Nc1ccc(C(=O)CSc2nc3ccc(C)cc3[nH]2)cc1 | 7.08 µM (active) | –
62 | CCOC(=O)c1c(-c2ccc(-c3ccccc3)cc2)csc1NC(=O)CCC(=O)O | inactive | –
63 | Cc1oc2ccc(O)c(CN3CCOCC3)c2c1C(=O)Nc1cccc(Cl)c1C | inactive | –
64 | O=S(=O)(Nc1cc(Cl)ccc1N1CCOCC1)c1ccccc1Cl | – | 13.1% [at 2.33 µM]
